# Results from PubChem BioAssay (EPA / NIEHS).
# The source made the active and inactive calls. The calls were made as follows: active = hit-call score of the fitted dose curve at least 0.9, where 1 is the maximum; inactive = score below 0.9.
# Assay: ATG_ISRE_CIS: Attagene CIS-FACTORIAL HepG2 Assay for human Interferon Regulatory Factor 1 (IRF1) binding to an Interferon-Stimulated Response Element (ISRE) (AID 2282948)
# Conditions: HepG2 ISRE cis-reporter (Attagene), mRNA transcription readout; actives raise or lower the signal
# Experimental: ATG_CIS is a cell-based, multiplexed-readout assay that uses HepG2, a human liver cell line, with measurements taken at 24 hours after chemical dosing in a 24-well plate.ATG_ISRE_CIS is one of 52 assay component(s) measured or calculated from the ATG_CIS assay. It is designed to make measurements of mRNA induction, a form of inducible reporter, as detected with fluorescence intensity signals by Reverse transcription polymerase chain reaction (RT-PCR) and Capillary electrophoresis technology.Data from the assay component ATG_ISRE_CIS was analyzed into 1 assay endpoint. This assay endpoint, ATG_ISRE_CIS, was analyzed with bidirectional fitting relative to DMSO as the negative control and baseline of activity. Using a type of inducible reporter, measures of mRNA for gain or loss-of-signal activity can be used to understand the reporter gene at the transcription factor-level as they relate to the gene IRF1. Furthermore, this assay endpoint can be referred to as a primary readout, because this assay has produced multiple assay endpoints where this one serves a reporter gene function. To generalize the intended target to other relatable targets, this assay endpoint is annotated to the dna binding intended target family, where the subfamily is interferon regulatory factors.
# Human liver HepG2 cells are transiently transfected with multiple reporter transcription units (MRTUs) in 6-well plates using FuGene 6 reagent (Roche; 3 ml FuGene/1 mg DNA). The MRTU constructs are regulated by a cis-regulating element (promoter). […] A major difference between the CIS and TRANS system is that in CIS activities of endogenous TFs are measured, whereas the TRANS assay evaluates changes in activities of exogenous, chimeric NR-Gal4 proteins. […] At the end of 24 hour incubation, total RNA was isolated using TriZol reagent (Invitrogen). The isolated RNA is then reverse-transcribed using oligo(dT) primer and Mo-MLV reverse transcriptase (Invitrogen) with DNAse I (Ambion) treatment for 30 min. The one-tenth of the produced cDNA was amplified by PCR using Taq DNA polymerase (Invitrogen) and two reporter sequence-specific primers. The PCR products were fluorescently labeled by primer extension with 6-arboxyfluorescein (6-FAM) 5'-labeled reporter sequence-specific primer (2 min at 95 C, 20 s at 68 C and 10 min at 72 C) and these products were digested with 5U of HpaI (New England Biolabs) for 2h at 37 C. The fragments were purified using Qiaquick PCR columns (Qiagen), analyzed on an ABI 3130xL genetic analyzer (Applied Biosystems) with peak positions identified by using a set of X-rhodamine (ROX)-labeled MapMarker1000 molecular weight standards (BioVentures). The raw capillary electrophoresis data was processed using Attagraph software (Attagene).
Structure (SMILES),outcome,AC50
CC(C)OC(=O)COc1ccc(Cl)cc1Cl,inactive,–
CC(C)C(=O)OCc1ccccc1,inactive,–
CCCCCCCCCCCCC[N+](C)(C)Cc1ccccc1,inactive,–
Cc1ccc(S(=O)(=O)C(I)I)cc1,–,4.8 µM (active)
CCN(CC)c1ccc(C=O)c(O)c1,–,75.4 µM (active)
O=C(c1ccccc1)c1ccc(Cl)cc1,inactive,–
C=C(C)C(=O)OCC(F)(F)C(F)(F)C(F)(F)C(F)F,inactive,–
O=C(Cl)C(F)(F)C(F)(F)C(F)(F)C(F)(F)C(F)(F)C(F)(F)F,inactive,–
O=C1C=CC(=O)N1c1ccccc1,inactive,–
CN(C)C(C)(C)CO,inactive,–
Cc1cnccn1,inactive,–
CC(C)OC=O,inactive,–
Cc1cc(O)c(C(C)(C)C)cc1C(C)(C)C,–,17.2 µM (active)
OCC(F)(F)C(F)(F)C(F)(F)CO,inactive,–
CCOC(=O)C1CC(=O)C(=C(O)C2CC2)C(=O)C1 (stereo not given),inactive,–
Nc1cc([N+](=O)[O-])cc(Cl)c1O,inactive,–
O=S(=O)(OCC(F)(F)F)C(F)(F)C(F)(F)C(F)(F)C(F)(F)F,–,63.2 µM (active)
COCCC(=O)OC,inactive,–
CSc1ccc(Cl)cc1,inactive,–
CC1=CC2C3C=CC(C3)C2C1C (stereo not given),inactive,–

Structure (SMILES),outcome,AC50
O=C(O)CCC(F)(F)C(F)(F)C(F)(F)C(F)(F)C(F)(F)C(F)(F)C(F)(F)F,–,150 µM (active)
Cc1ccc([N+](=O)[O-])c(C)c1,inactive,–
COC(F)(C(F)F)C(F)(F)F (stereo not given),inactive,–
FC(F)(F)C(F)(F)C(F)(F)CC1CO1 (stereo not given),inactive,–
O=S(=O)(O)CCC(F)(F)C(F)(F)C(F)(F)C(F)(F)F,inactive,–
CC(=O)CCC(C)C,inactive,–
CCCCCCCCn1sc(Cl)c(Cl)c1=O,inactive,–
CC(C)CC=C(C=O)c1ccccc1,inactive,–
Nc1cccnc1N,inactive,–
CCc1cc(Cc2cc(CC)c(N)c(CC)c2)cc(CC)c1N,inactive,–
C[C@]12CC[C@H]3C(=CCc4cc(O)ccc43)[C@@H]1CCC2=O,inactive,–
CCN=c1cc2oc3cc(NCC)c(C)cc3c(-c3ccccc3C(=O)OCC)c-2cc1C,–,8.05 µM (active)
C=C(C)CCCC,inactive,–
C=CC(=O)OCCC(F)(F)C(F)(F)C(F)(F)C(F)(F)F,inactive,–
NCC(F)(F)C(F)(F)C(F)(F)C(F)(F)C(F)(F)C(F)(F)C(F)(F)C(F)(F)F,inactive,–
Cc1cc(=O)[nH]c(C(C)C)n1,inactive,–
Brc1nc2ccccc2s1,inactive,–
CC1=CCC(=O)O1,inactive,–
CCc1ccc(C)nc1,inactive,–
OCC(O)CC(F)(F)C(F)(F)C(F)(F)C(F)(F)C(F)(F)C(F)(F)C(F)(F)C(F)(F)F (stereo not given),inactive,–
